# Assay results as given in PubChem BioAssay (NCI).
# Compounds without any hit were thinned out: in the full panel of roughly 83,000, 20% have a hit.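 Activity criterion: percent growth below 10, measured after cells in 96-well plates were exposed to a single compound concentration for 48 hours.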 Values without a mark were called inactive. Activity calls are given as the source filed them.
# Tested on: HL-60(TB) leukemia
# Assay: NCI-60 one-dose screen, 48 h (100 = growth as untreated, 0 = no growth, -100 = all killed)
# Details: 10 µM unless noted
# Experimental: Growth inhibition of the HL-60(TB) human tumor cell line is measured as a screen for anti-cancer activity. Cells are grown in 96 well plates and exposed to the test compound for 48 hours. Compounds are tested at a single concentration, which is 10^-5 M for most compounds. The reported endpoint is percent growth (GI% or GIPRCNT), where numbers from 0 - 100% represent growth inhibition, and numbers from -100% - 0 represent cell death. For example, a value of 40 represents 60% growth inhibition. A value of 0 means no net growth occurred over the course of the experiment. A value of -40 indicates 40% of cells at the beginning of the experiment died by the end of the experiment. A value of -100 means all cells are dead at the end of the experiment.
# NCI-60 Human Tumor Cell Lines Screen was performed using the standard one-dose NCI protocol, which is described in more detail at https://dtp.cancer.gov/discovery_development/nci-60/default.htm.
# Compounds with GIPRCNT values below 10 were considered active. Activity score was based on GIPRCNT using the following formula: […]
# Score is 0 for GIPRCNT values of 100 or above, 50 for GIPRCNT values of 0, and 100 for GIPRCNT values of -100.
row,SMILES,growth
1,C/C(=N\NC(N)=S)c1ccc(Nc2nc(SC(C)C)nc(-c3ccccc3)c2C#N)cc1,89.9%
2,O=C(Nc1ccc(-c2ccc3c(c2)NC(=O)/C3=C\c2ccc[nH]2)cc1)Nc1ccc(Cl)c(Cl)c1,51.8%
3,N#CC1=C(c2cccs2)Nc2c(c(-c3ccccc3)nn2-c2ccccc2)C12C(=O)Nc1ccc(Br)cc12 (stereo not given),-7.78% (active)
4,CN(C)CCOc1ccc(C(=O)C2[C@H](c3ccc(Cl)cc3)[C@@H](c3ccccc3)NC23C(=O)Nc2ccc(Cl)cc23)cc1 (stereo not given in full),-75.6% (active)
5,COc1cc(C2CC(c3ccc(C(F)(F)F)cc3)=Nc3c(N)nc(N)nc3N2)ccc1Oc1nc(Nc2ccc(F)cc2)nc(N(C)C)n1 (stereo not given),13.7%
6,COc1ccc(C(=O)CSc2nnc(-c3c[nH]c4ccccc34)n2-c2ccccc2)cc1,81.3%
7,Cc1ccc(Cl)cc1NC(=O)Nc1nc2ccc([N+](=O)[O-])cc2s1,1.69% (active)
8,CC(=O)Nc1cccc(Nc2nccc(N[C@@H](C)c3ccccc3)n2)c1,5.18% (active)
9,CC1(c2ccccc2)NC(=O)N(CC(=O)Nc2ccc(C(=O)/C=C/c3ccc(Cl)cc3)cc2)C1=O (stereo not given),-27.7% (active)
10,COc1cc2oc(-c3cccc(C(=O)Nc4ccc(Cl)cc4)c3)cc(=O)c2c(OCCNC(=O)CNC(=O)OC(C)(C)C)c1OC,55.5%
11,COc1ccc(C(=O)Nc2ccc(-c3ccc4c(c3)NC(=O)/C4=C\c3ccc[nH]3)cc2)cc1,89.6%
12,Cc1cccc(NC(=O)[C@]23CCC(C)(C)CC2C2=CCC4[C@@]5(C)C[C@@H](O)[C@H](O)[C@@](C)(CO)C5CC[C@@]4(C)[C@]2(C)CC3)c1 (stereo not given in full),-14.4% (active)
13,COC(=O)/C=C/c1cccc2c1C(=O)NC(C)(c1cc3cc4ccccc4cc3oc1=O)N2 (stereo not given),54.7%
14,Cc1cc2c(cc1Cl)C(=O)/C(=C/c1ccccc1)O2,-13.7% (active)
15,S=C(NCCc1ccccc1)Nc1ccc(OCc2nc3ccccc3[nH]2)cc1,100%
16,CN(C)c1nc(NCCNS(=O)(=O)c2ccc(C(=O)/C=C/c3ccccc3)cc2)nc(Nc2ccc(F)cc2)n1,14%
17,CCCSc1nc(NCCc2c[nH]c3ccccc23)c(C#N)c(-c2ccc(F)cc2)n1,54.2%
18,C=CCn1c(SCC(=O)Nc2ccc(C(=O)/C=C/c3ccccc3)cc2)nnc1-c1c[nH]c2ccccc12,32.4%
19,CC(C)c1ccc2c(N)c(C(=O)Nc3ccc(C(F)(F)F)cn3)sc2n1,46.8%
20,CC12OOC(C)(OO1)C2CCC(=O)NCCCNc1ccnc2cc(Cl)ccc12 (stereo not given),96.6%

row,SMILES,growth
1,COc1cc2nc(SCc3ccccc3)n(-c3ccc(Cl)cc3)c(=O)c2cc1OC,34.8%
2,COc1c(F)ccc(C(=O)Nc2ccc3nc(NC(=O)C4CCCN(S(=O)(=O)c5ccc(Br)c(F)c5)C4)sc3c2)c1F (stereo not given),88.8%
3,O=C(CN1C(=O)/C(=C/c2ccccc2Cl)SC1=S)N1CCOCC1,90.2%
4,CC1(c2ccccc2)NC(=O)N(CC(=O)Nc2ccc(C(=O)/C=C/C=C/c3ccccc3)cc2)C1=O (stereo not given),36.8%
5,COC(=O)c1cc(C(=O)C(F)(F)F)n2c3ccccc3c3ccccc3c12,99.5%
6,Cc1cccc2cc(-c3cc(-c4ccccc4)nc(=S)[nH]3)c(Cl)nc12,58.9%
7,Cc1ccc(F)cc1N/C=c1\s/c(=C(\C#N)C(=O)Nc2ccccc2)n(-c2ccccc2)c1=O,111%
8,Cc1oc(-c2ccccc2)nc1CN[C@@H]1C[C@@H]2C[C@H]([C@H]1C)C2(C)C,-23.7% (active)
9,CC1(C)CC[C@]2(C(=O)O)CC[C@]3(C)C(=CCC4[C@@]5(C)C[C@@H](O)[C@@H]6OC(c7cccc(F)c7)OC[C@@]6(C)C5CC[C@]43C)C2C1 (stereo not given in full),9.5% (active)
10,O=c1oc2ccccc2cc1-c1csc(N=Nc2c(O)[nH]c3ccc(Br)cc23)n1,99%
11,Cc1sc2c(c1C)C(c1ccc(Cl)cc1)=N[C@@H](CC(=O)NCCCCCNC(=O)COc1ccc(C3CCC(=O)NC3=O)cc1)c1nnc(C)n1-2 (stereo not given in full),-16.6% (active)
12,CC(C)(C)c1cc(-c2cc(-c3ccccc3)[nH]c(=O)c2C#N)cc(C(C)(C)C)c1,82.3%
13,CC(=O)c1cc(C(=O)c2ccccc2)n2c1ccc1ccccc12,94.7%
14,CC[C@]12C=CCN3CC[C@]4(C(=C(C(=O)OC)C1)Nc1cc(OC)c([C@@H]5[C@H]6O[C@H]6[C@@]6(CC)CC(C(=O)OC)=C7Nc8cc(O)ccc8[C@@]78CCN5[C@@H]68)cc14)[C@@H]32,-44.4% (active)
15,COc1ccc(/C(C)=N/N=C2C(=O)N(C)c3ccc(Br)cc32)cc1S(N)(=O)=O,99%
16,CC1=C(C)C(=O)C(N2CCSCC2)=CC1=O,89.3%
17,COc1cc2oc(-c3cccc(C(=O)Nc4ccc(Cl)cc4)c3)cc(=O)c2c(OCCN)c1OC,-56.5% (active)
18,COc1cccc(/C=C/c2nc3ccccc3c(=O)n2CC(=O)Nc2ccc(Cl)cc2)c1,115%
19,COc1ccc2oc(=O)c(C3(C)NC(=O)c4c(/C=C/C(=O)OC(C)(C)C)cccc4N3)cc2c1 (stereo not given),-5.42% (active)
20,COc1ccc(NC(=O)Nc2nc3ccc([N+](=O)[O-])cc3s2)cc1,2.05% (active)
